A short description of test [1]: NCI Yeast Anticancer Drug Screen. Data for the rad50 strain (AID 155).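 Further: 0% = growth of vehicle-only cultures of the same strain.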 The settings on record: S. cerevisiae rad50 strain growth inhibition; at 50.0 µM; stronger effect = higher value. The gist of the method: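 A DNA repair-deficient yeast mutant serves as the test organism; compound-induced growth inhibition is calculated against vehicle-treated cells.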
Test [2] in a line: NCI Yeast Anticancer Drug Screen. Data for the mec2-1 strain (AID 157). The settings on record: S. cerevisiae mec2-1 strain, at 50.0 µM, stronger effect = higher value. The gist of the method:
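Compounds were applied to mec2-1 yeast cells. Their growth was then compared with that of vehicle-treated cultures to give growth inhibition.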

The nature of test [3]: NCI Yeast Anticancer Drug Screen. Data for the sgs1 mgt1 strain (AID 161).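 Further: 0% = growth of cultures given vehicle only.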 The following applies: S. cerevisiae sgs1 mgt1 strain, at 50.0 µM, stronger effect = higher value. The gist of the method: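 Compounds are added to genetically altered yeast, and growth is compared with cultures given vehicle alone to give percent inhibition.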
Test [4] is described as follows: NCI Yeast Anticancer Drug Screen. Data for the cln2 rad14 strain (AID 165).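 Further: 0% = growth equal to vehicle treated cultures.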 The settings on record: S. cerevisiae cln2 rad14 strain, at 50.0 µM, stronger effect = higher value. In a few lines:
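Strain: cln2 rad14 yeast, altered in cell cycle control and DNA damage repair. Read-out: growth inhibition vs vehicle.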

Test [5] is described as follows: NCI Yeast Anticancer Drug Screen. Data for the bub3 strain (AID 167). The following applies: S. cerevisiae bub3 mutant strain, at 50.0 µM, stronger effect = higher value. The gist of the method: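 Inhibition values come from growth of compound-treated mutant yeast normalised to vehicle-treated controls.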
Test [6] is described as follows: NCI Yeast Anticancer Drug Screen. Data for the mlh1 rad18 strain (AID 175). The following applies: S. cerevisiae mlh1 rad18 strain growth inhibition; at 50.0 µM; stronger effect = higher value. In a few lines: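 A repair-deficient yeast strain is exposed to test compound, and growth is scored relative to vehicle-treated controls.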

Compounds without any hit were thinned out: in the full panel of roughly 79,000, 15% have a hit. A number with no mark means an inactive call. The source made the active and inactive calls. No stated cut-off is given here; in the data, active means growth inhibition above about 70%; inactive means the rest.

As to `CCN(CC)CN1C(=O)C(=O)c2ccccc21`, the growth inhibition was 6.8% in test [1]; -25.4% in test [2]; 2.6% in test [3]; 24.4% in test [4]; 12.8% in test [5]; 10.3% in test [6].

Take `CCOC(=O)C(=CNc1cccc(N)n1)C(=O)OCC`: the growth inhibition in test [1] is -3.35%; in test [2], -17.9%; in test [3], 28%; in test [4], -8.55%; in test [5] it was 20.4%; in test [6] it was 5.75%.

As to `Nc1c(Br)cc2c([nH]c(=O)c3cc(Br)ccc32)c1Br`, the growth inhibition in test [1] was 47.1%; in test [2], 32.2%; in test [3], 27.1%; in test [4], 27.8%; in test [5], 8.75%; in test [6], 32.1%.

Turning to `C/C(=N\NC(=O)/C(C#N)=C\c1ccc(N(CCC#N)CCC#N)cc1)c1ccccc1`, the growth inhibition in test [1] was 0.2%; in test [2], -14.2%; in test [3] it was -20.5%; in test [4], -6.9%; in test [5] it was -7.4%; in test [6] it was -1.95%.

Regarding `NC1c2c(Cl)sc(Cl)c2C(=O)C1O` (stereo unspecified), the growth inhibition was -0.8% in test [1]; 15.2% in test [2]; -10.2% in test [3]; -3.6% in test [4]; 4% in test [5]; -40.4% in test [6].

With `O=[n+]1c2c(n([O-])c3cc(Cl)c(Cl)cc31)CCCC2`, the growth inhibition in test [1] was 11.8%; in test [2], 11.2%; in test [3], 17.5%; in test [4], -2%; in test [5], 25.9%; in test [6], 4.9%.

As for `Cc1cccc(C)c1NC(=O)C(Cl)(Cl)Sc1ccc(Cl)cc1Cl`, the growth inhibition in test [1] is 0.3%; in test [2], -34.9%; in test [3], 5.9%; in test [4], 8.65%; in test [5] it was -5.2%; in test [6], -2.6%.

Consider `CC(C)(C)c1cc(CCCCCCCC2(CCCCCCCc3cc(C(C)(C)C)cc(C(C)(C)C)c3)OC(COCCOCCCCCC#N)C(COCCOCCCCCC#N)O2)cc(C(C)(C)C)c1` (stereo unspecified), for which the growth inhibition in test [1] was 24.6%; in test [2], -6.5%; in test [3], -1.5%; in test [4], -18%; in test [5] it was 0%; in test [6], 9.6%.

Regarding `CCCCCCCCCCCC[N+]1(C)CCS(=O)CC1` (stereo unspecified), the growth inhibition in test [1] is 84.7% (active); in test [2] it was 84.3% (active); in test [3], 80% (active); in test [4], 70.7% (active); in test [5], 63.4%; in test [6], 85.3% (active).

As for `O=C1c2ccccc2S[C@@H](O)[C@@H]2CCCN12`, the growth inhibition in test [1] was -31.9%; in test [2] it was -13.7%; in test [3], -64.7%; in test [4], -13.7%; in test [5], -41.8%; in test [6] it was -41.7%.

Consider `CCOC(=O)/C(=N\O)C(C)(C)c1ccnc2ccccc12`, for which the growth inhibition in test [1] was -4%; in test [2] it was 0.6%; in test [3], -10.9%; in test [4], 4.05%; in test [5], -5%; in test [6] it was 4.7%.

Consider `CCOC(=O)C(C#N)C1(O)C(=O)Nc2ccccc21` (stereo unspecified), for which the growth inhibition is -4.65% in test [1]; -5% in test [2]; -6.7% in test [3]; 3.8% in test [4]; 0.55% in test [5]; 10.2% in test [6].

Turning to `CCOCCn1c(=O)cc(C)c2ccccc21`, the growth inhibition in test [1] was -20.3%; in test [2], 1.6%; in test [3], -16.8%; in test [4], -41.3%; in test [5], 14.2%; in test [6], -13.7%.

Take `CC(C)(CCCCC(C)(C)NC1=NCCO1)NC1=NCCO1`: the growth inhibition was -0.2% in test [1]; -8.8% in test [2]; 9.9% in test [3]; -20.6% in test [4]; -4.45% in test [5]; -9.4% in test [6].

On to `CCc1c(CNc2ccc(C(=O)NC(CC(=O)O)C(=O)O)cc2)ccc2nc(N)nc(N)c12` (stereo unspecified), for which the growth inhibition in test [1] is 5.5%; in test [2], -0.5%; in test [3], 11.9%; in test [4], 2.85%; in test [5] it was -4%; in test [6], 5.6%.

In the case of `CN(C)c1nc2ccccc2[nH]1`, the growth inhibition was 2.6% in test [1]; -4.25% in test [2]; 11.9% in test [3]; -1.35% in test [4]; -4.85% in test [5]; -2% in test [6].

For `Cc1ccc(S(=O)(=O)NN=C2C(C)CC(C(C)(C)C)CC2C)cc1` (stereo unspecified), the growth inhibition was -24.8% in test [1]; 26% in test [2]; -41.9% in test [3]; 8.9% in test [4]; 44.6% in test [5]; -6% in test [6].

As for `OCc1ccc(CO)o1`, the growth inhibition in test [1] is 17.8%; in test [2], 15.7%; in test [3], -16.4%; in test [4], -1.55%; in test [5], 24.1%; in test [6], 5.4%.

Take `CC(O)CCCCC(O)CCC[C@H](O)[C@H]1CCC([C@H]2CCC([C@@H](O)CCCCCCCCCCCCC3=C[C@H](C)OC3=O)O2)O1` (stereo partly specified): the growth inhibition is 40.9% in test [1]; 29.1% in test [2]; 71.2% (active) in test [3]; 85.5% (active) in test [4]; -16.7% in test [5]; 81.7% (active) in test [6].

On to `CCCCCCCCCCCCCC#N`, for which the growth inhibition in test [1] was 5.85%; in test [2], -3.55%; in test [3], 3.35%; in test [4], 5.25%; in test [5], 1.65%; in test [6], 25.8%.

`CCOC(=O)C1=C(C)c2ccccc2OC1C(=O)O` (stereo unspecified): the growth inhibition is 4.55% in test [1]; 11.1% in test [2]; 16.8% in test [3]; -23.4% in test [4]; -13.1% in test [5]; -10.3% in test [6].

Values taken from PubChem BioAssay (NCI).
